Assay outcomes from PubChem BioAssay.
D1 allo mod – allosterically modulates the human D1 dopamine receptor. P21728. HEK293 D1, CRE-luciferase, dopamine EC30 potentiation; actives deviate in either direction. B-score at 10 µM. 5.9% of 58,000 active;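 active = luminescence count or its row- and column-corrected plate score outside the 99.7% band of the plate's sample wells, on either side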
Htt clearance – mutant huntingtin protein clearance; HeLa Exon1htt(103Q)mCFP, aggregate imaging; zero = plate's median compound well; 0.42% of 47,000 active; inhibition, % at 1.5 µM; AID 853;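 active = inhibition of aggregate fluorescence above about 70%, also judged a hit by eye on the cell image, limit read from the data, passing the limit was not always enough; inconclusive = no rule stated for this call; inactive = not judged a hit on image review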;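 also: cells exposed to compound for three days before fixation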
M1 ag – agonists of M1 muscarinic receptor. CHO-M1 cells, Fluo-4 calcium fluorescence, agonist mode; hits give high values. B-score at 10 µM. 3% of 64,000 active. AID 626;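 active = fluorescence rise, raw or as B-score row- and column-corrected plate score, outside the 99.7% band of its plate's samples, either direction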
M1 antagonist – M1 muscarinic receptor (rat) antagonism | 3.4% of 64,000 active | CHO-M1 cells, Fluo-4 calcium, ACh EC80 antagonist mode; hits give low values | B-score at 10 µM | P08482;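 active = calcium fluorescence response, raw or row-and-column corrected B-score, differing from the plate sample mean either way at a set confidence level, mostly lower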
Target sequence (P08482 whole entry, looked up): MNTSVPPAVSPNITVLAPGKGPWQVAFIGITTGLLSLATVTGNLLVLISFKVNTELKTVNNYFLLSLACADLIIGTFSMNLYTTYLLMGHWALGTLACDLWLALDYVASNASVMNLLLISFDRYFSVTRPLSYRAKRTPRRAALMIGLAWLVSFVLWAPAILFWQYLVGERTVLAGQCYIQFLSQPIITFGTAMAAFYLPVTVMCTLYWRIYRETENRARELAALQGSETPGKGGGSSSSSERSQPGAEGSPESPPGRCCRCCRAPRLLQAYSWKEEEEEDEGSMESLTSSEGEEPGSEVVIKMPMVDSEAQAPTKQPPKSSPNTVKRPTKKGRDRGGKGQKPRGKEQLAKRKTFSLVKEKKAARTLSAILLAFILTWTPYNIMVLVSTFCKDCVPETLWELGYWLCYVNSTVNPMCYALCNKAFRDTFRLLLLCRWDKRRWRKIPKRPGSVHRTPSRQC
WNV protease inh – inhibitors of West Nile virus NS2B-NS3 protease; z-score (test concentration not listed); P06935; AID 577; 0.18% of 65,000 active; WNV NS2B-NS3 protease, fluorogenic substrate Ex360/Em465; hits give low values; in the data active = z-score below about -3
M1 antag conf – confirmation of rat M1 muscarinic receptor antagonists. shares compounds with M1 antagonist. calcium response (max-min fluorescence) at 10 µM. 43% of 1,700 active. AID 677. CHO-M1 cells, Fluo-4 calcium, ACh EC80 antagonism; hits give low values;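 active = calcium response below the same-plate mean of wells given acetylcholine alone at its 80%-effect dose, minus 3 SD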
mGluR4 antag – acts on human mGluR4 in M1 antagonist selectivity test; shares compounds with M1 antagonist; CHO-mGluR4 calcium flux, Fluo-4 fluorescence, glutamate EC80; hits give low values; fluorescence response (max-min) at 10 µM; 0.9% of 1,700 active; AID 678;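 active = fluorescence response below the plate's average for near-maximal glutamate wells, less 3 SD of those wells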;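 also: raw unnormalized fluorescence span taken in the window right after glutamate addition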
Of the large screens only hits and unclear results are named; the others gave an inactive call (follow-up assays come after a bar, where shown). An excerpt weighted towards active compounds, which were near 8.9% of everything screened.

CCOc1ccc(CNc2ccc3c(c2)nc(C)n3C)cc1	M1 antagonist -6 (no result: D1 allo mod, Htt clearance) | M1 antag conf 448 | mGluR4 antag inactive
Cn1c2ccccc2c2c(C(=O)NCc3ccco3)cn(C3CCCCC3)c(=O)c21	none (no result: Htt clearance)
O=C(C1CCCN(S(=O)(=O)c2cnc[nH]2)C1)N1CC(=O)N(CCc2ccccc2)C(=O)C1 (stereo not given)	none
COc1cccc(N(C(=O)Cn2nnc3ccccc32)C(C(=O)NCc2ccco2)c2cccnc2)c1 (stereo not given)	none (no result: Htt clearance)
CC(=O)c1c(C)nn(C(=O)N2CCOCC2)c1C	none (no result: Htt clearance)
CCC1(C)Cc2ccccc2-c2nc3n(c(=O)c21)CCCCC3 (stereo not given)	M1 antagonist -4 (no result: Htt clearance) | M1 antag conf 420 | mGluR4 antag inactive
CC(C)(C)c1ccccc1OCC(=O)Nc1ncn[nH]1	none (no result: Htt clearance)
CC1(C)CC(=O)c2c(nn(-c3ccccc3)c2N)C1	M1 antagonist -2.35 | M1 antag conf inactive | mGluR4 antag inactive
COC(=O)\C(C(C)=O)=C(/C=C/C=C/N(C)C)N(C)C	M1 antagonist -2.4 (no result: Htt clearance) | M1 antag conf inactive | mGluR4 antag inactive
Cc1ccc2cc3cc(C(=O)NCCCN4CCc5ccccc5C4)oc3nc2c1	M1 antagonist -3.45 (no result: Htt clearance) | M1 antag conf inactive | mGluR4 antag inactive
CCOc1ccc(N(Cc2cc3ccc(C)cc3[nH]c2=O)C(=O)COC)cc1	none (no result: Htt clearance)
O=C(COC(=O)c1ccncc1)Nc1cccc(Cl)c1	none (no result: D1 allo mod, M1 ag, M1 antagonist, WNV protease inh)
CCOCCCNC(=O)NC12CC3CC(CC(C3)C1)C2	M1 antagonist -5.14 (no result: Htt clearance) | M1 antag conf inactive | mGluR4 antag inactive
CN(C)S(=O)(=O)c1ccc(C(=O)Oc2ccccc2)cc1	none
COc1cc(OC)c(NC(=O)CCNS(=O)(=O)c2cc(Br)cnc2N)cc1Cl	M1 antagonist -6.85 | M1 antag conf inactive | mGluR4 antag inactive
CCC(C)Sc1nc2c(cnn2-c2ccc(C)cc2)c(=O)[nH]1 (stereo not given)	none (no result: D1 allo mod)
CCCCNC(=O)NS(=O)(=O)c1ccc(C(=O)OC)o1	none
COc1ccc(Cl)c(N2CCN(CCCNC(=O)Nc3ccc(C)cc3)CC2)c1	none (no result: D1 allo mod)
O=C(CCNS(=O)(=O)c1cccc2nsnc12)NCCc1ccccc1	none (no result: Htt clearance)
COc1ccc(N(CC(=O)O)S(=O)(=O)c2ccc(OC)c(OC)c2)cc1	none
CC1(C)CC(N2CCC(=O)N(C3CC(C)(C)NC(C)(C)C3)C2)CC(C)(C)N1	M1 antagonist -3.18 (no result: Htt clearance) | M1 antag conf inactive | mGluR4 antag inactive
COc1cc(C2C3=C(CC(C)(C)CC3=O)N(C)C(=O)N2C)cc(OC)c1OC (stereo not given)	none
O=C(Nc1ccccc1)N(C1=NCCC1)c1ccc(OC(F)F)cc1	none (no result: Htt clearance)
O=C(CN1CCN(C(c2ccccc2)c2ccccc2)CC1)N1CCOCC1	M1 antagonist -19.1 | M1 antag conf 179 | mGluR4 antag inactive
Cc1ccc(S(=O)(=O)/N=C(\c2ccc(Cl)cc2)N2CCOCC2)cc1	none (no result: D1 allo mod, M1 ag, M1 antagonist, WNV protease inh)
CCOc1ccc(N(CC(=O)NCc2ccccc2OC)S(C)(=O)=O)cc1	none (no result: Htt clearance)
CCCCN(CCCNC(=O)c1c(C)cc(=O)oc1C)c1ccccc1	none (no result: Htt clearance)
O=C(NC1CCCCC1)n1c(=O)oc2ccccc21	M1 antagonist -14.6 (no result: Htt clearance) | M1 antag conf inactive | mGluR4 antag inactive
CCCCC(c1nnnn1CCOC)N1CCN(c2cccc(OC)c2)CC1 (stereo not given)	none (no result: Htt clearance)
O=C(CCNS(=O)(=O)c1cccc2nsnc12)N1CCN(c2ccccn2)CC1	M1 antagonist -1.98 (no result: D1 allo mod, Htt clearance) | M1 antag conf 41.9 | mGluR4 antag inactive
O=S(=O)(CCN1CCN(C(c2ccccc2)c2ccccc2)CC1)C(F)(F)F	M1 antagonist -3.76 | M1 antag conf 387 | mGluR4 antag inactive
COc1ccccc1-c1c(C)nn2c(NCCN3CCCC3)cc(C)nc12	M1 antagonist -1.85 (no result: Htt clearance) | M1 antag conf inactive | mGluR4 antag inactive
C=CCN1C(=O)NC2(O)C(=O)c3ccccc3C12O (stereo not given)	none (no result: D1 allo mod, M1 ag, M1 antagonist, WNV protease inh)
CCOc1ccc(Nc2nc(Cc3nnc(SCC(N)=O)o3)cs2)cc1	M1 antagonist -1.69 (no result: Htt clearance) | M1 antag conf inactive | mGluR4 antag inactive
Cc1ccc2c(c1)N(CCC(=O)NC1CC1)C(=O)C(C)O2 (stereo not given)	M1 antagonist -3.96 | M1 antag conf inactive | mGluR4 antag inactive
Cc1nn(Cc2ccccc2Cl)c2sc(C(=O)NCCCn3ccnc3)cc12	M1 antagonist -7.87 (no result: Htt clearance) | M1 antag conf 287 | mGluR4 antag inactive
CC1=NC(Nc2nc(C)c3ccccc3n2)=NC(C)(C)C1	D1 allo mod -4.1, M1 antagonist -9.6 (no result: Htt clearance) | M1 antag conf 224 | mGluR4 antag inactive
CN(C)C(=O)CSc1nnc(Cc2ccc([N+](=O)[O-])cc2)o1	none (no result: D1 allo mod, M1 ag, M1 antagonist, WNV protease inh)
Cc1cccc(NC(=O)c2ccccn2)c1C	M1 antagonist -1.86 | M1 antag conf inactive | mGluR4 antag inactive
CC(=O)Nc1ccc(CN2CCCCCCC2)cc1	M1 antagonist -1.9 (no result: Htt clearance) | M1 antag conf 488 | mGluR4 antag inactive
O=C(COC(=O)c1cccc(C(=O)OCC(=O)NC2CCCCC2)n1)NC1CCCCC1	none
CCOC(=O)N1CCN(C(=O)CSCC(=O)Nc2nc(-c3cccs3)cs2)CC1	none
Cc1cc(=O)n2nc(N3CCC(C(=O)N4CCN(Cc5ccccc5)CC4)CC3)sc2n1	M1 antagonist -6 | M1 antag conf inactive | mGluR4 antag inactive
Cc1noc(C)c1COC(=O)c1cc(C)n(-c2ccccc2)c1C	M1 antagonist -2.69 (no result: Htt clearance) | M1 antag conf inactive | mGluR4 antag inactive
Nc1ncc(Br)cc1S(=O)(=O)NCCC(=O)N1CCN(c2ncccn2)CC1	M1 antagonist -2.93 (no result: Htt clearance) | M1 antag conf inactive | mGluR4 antag inactive
C=CCSc1nnc2c(n1)OC(c1cccnc1)N(C(C)=O)c1ccccc1-2 (stereo not given)	M1 antagonist -4.2 (no result: D1 allo mod) | M1 antag conf 373 | mGluR4 antag inactive
COc1ccccc1CC(=O)N(CCC#N)CCC#N	none
Cc1cccn2c(=O)c3cc(C(=O)NC4CCCCC4)c(=N)n(CCN4CCOCC4)c3nc12	M1 antagonist -2.42 (no result: Htt clearance) | M1 antag conf inactive | mGluR4 antag inactive
C=CCNC(=O)C(C#N)c1nc2ccccc2nc1N1CCCCCC1 (stereo not given)	M1 antagonist -2.8 (no result: D1 allo mod) | M1 antag conf inactive | mGluR4 antag inactive
COc1ccccc1C(=O)NC(C)C(c1cccs1)N1CCOCC1 (stereo not given)	M1 antagonist -3.49 | M1 antag conf inactive | mGluR4 antag inactive
CC1(C)CC(=O)CC(=NCC(=O)O)C1	M1 antagonist -2.64 (no result: Htt clearance) | M1 antag conf inactive | mGluR4 antag inactive
COc1cc(S(=O)(=O)N2CCC(N3CCCCC3)CC2)ccc1-n1cnnn1	none (no result: Htt clearance)
Cc1cccc(CS(=O)(=O)Cc2ccc(C(=O)NCc3cccnc3)o2)c1	M1 antagonist -18 (no result: Htt clearance) | M1 antag conf inactive | mGluR4 antag inactive
